Laboratory results taken from PubChem BioAssay AID1985 (Southern Research Specialized Biocontainment Screening …, 2009).
Among all 2,300 compounds or so, about 1,000 (43%) were called active. No rule for the calls is given here. The set was probably picked from earlier hits. Some of the results follow. Where a call stands in place of a potency, no number is given. Potency and affinity values are given separately.

Test: PhoP regulon inhibitor project modified counter assay, GFP fluorescence readout, dose response (AID 1985)
Conditions: S. Typhi, 4 h; series mostly up to 150 µM
In the case of `CCNC(=S)N1CCN(CC)CC1`, the outcome is reported as “inactive”.
For `COc1ccc(OC)c(NC(=O)CCNS(=O)(=O)c2ccc3c(c2)c(=O)n(C)c(=O)n3C)c1`, the outcome was “inactive”.
With `CCOC(=O)c1[nH]c2ccc(Cl)cc2c1NC(=O)c1nonc1C` the outcome was “inactive”.
In the case of `Cc1cc(Cl)ccc1OCC(=O)N/N=C/c1ccncc1`, the outcome is reported as “inactive”.
For `Cc1ccc(/C=N/NC(=O)Cc2cccn2C)cc1`, the outcome was “inactive”.
In the case of `NS(=O)(=O)c1cc2c(cc1Cl)NC(Cc1ccccc1)NS2(=O)=O` (stereo not drawn), the outcome is reported as “inactive”.
In the case of `CN(Cc1ccccc1)S(=O)(=O)c1csc(C(N)=O)c1`, the outcome is reported as “inactive”.
For `Cn1cc(S(=O)(=O)Nc2ccc(OC(F)(F)F)cc2)c(=O)n(C)c1=O`, the outcome was “inactive”.
With `CCOc1ccc2ccccc2c1C(=O)N[C@@H]1C(=O)N2[C@@H]1SC(C)(C)[C@@H]2C(=O)O` the outcome was “inactive”.
In the case of `CN(C)C(=O)CSc1nnc(Cc2ccc([N+](=O)[O-])cc2)o1`, the outcome is reported as “inactive”.
With `O=C(c1ccccc1)N1CCN(c2ccc([N+](=O)[O-])c(NCc3ccco3)c2)CC1` the outcome was “inactive”.
In the case of `COc1ccc(CCC(=O)NCc2cn3ccccc3n2)cc1`, the outcome is reported as “inactive”.
In the case of `CCOC(=O)CSc1nnc2c(n1)C1(C)CCC2C1(C)C` (stereo not drawn), the outcome is reported as “inactive”.
With `O=C(N/N=C/c1ccc(N2CCOCC2)cc1)c1ccc(O)cc1` the outcome was “inactive”.
With `CC(C)=CCN1CCN(Cc2nc(-c3ccccc3)cs2)CC1CCO` (stereo not drawn) the outcome was “inactive”.
In the case of `CC1CCCCN1S(=O)(=O)c1ccc(S(=O)(=O)NCCc2ccncc2)cc1` (stereo not drawn), the outcome is reported as “inactive”.
For `Brc1ccc2nc(-c3c[nH]c4ccccc34)cn2c1`, the outcome was “inactive”.
With `Cc1cccc(OCC(=O)NNc2c3ccccc3nc3ccccc23)c1` the outcome was “inactive”.
For `CC1(C)CC(CCNC(=O)c2ccc(-n3cnnn3)cc2)CC(C)(C)N1`, the outcome was “inactive”.
For `Cc1cc(=O)n(CC(C)C)c(O)c1C#N`, the outcome was “inactive”.
With `Cc1onc(C(=O)/C=C/N(C)C)c1C(=O)Nc1nccs1` the outcome was “inactive”.
In the case of `CCOc1ccccc1-c1cc(-c2ccccc2)nc2c1c(=O)n(C)c(=O)n2C`, the outcome is reported as “inactive”.
For `C=C(C)COc1ccc2c(C)c(CCC(=O)NC3CC3)c(=O)oc2c1`, the outcome was “inactive”.
For `N#Cc1ccc(-c2ccc(OCC(=O)NCCCN3CCCC3=O)cc2)cc1`, the outcome was “inactive”.
With `CC1(C)CC(=O)C(C(=O)/C=C/NCCc2ccccc2)C(=O)C1` the outcome was “inactive”.
For `CC(C)(C)c1ccc(NC(=O)NCc2ccco2)cc1`, the outcome was “inactive”.
For `Cc1ccc(SCc2[nH]nc3c2C(c2cccnc2)C(C#N)=C(N)O3)cc1` (stereo not drawn), the outcome was “inactive”.
With `Nc1cc(N2CCOCC2)c(Cl)cc1[N+](=O)[O-]` the outcome was “inactive”.
With `C=C(C)Cn1c(SCC#N)nc2ccccc2c1=O` the outcome was “inactive”.
With `COc1cccc(CNC23CC4CC(CC(C4)C2)C3)c1OCc1ccccc1` the outcome was “inactive”.
In the case of `Cc1ccc(NC(=S)NCc2cccs2)cc1`, the outcome is reported as “inactive”.
With `Cc1ccc(NC(=S)NCc2cccnc2)cc1` the outcome was “inactive”.
For `COc1cccc(CNS(=O)(=O)c2ccc3c(c2)NC(=O)CS3)c1`, the outcome was “inactive”.
For `CC(c1ccccc1)(c1ccccc1)c1ccncc1`, the outcome was “inactive”.
With `CC(C)SCc1nc2ccccc2[nH]1` the outcome was “inactive”.
With `Nc1cncc(C(=O)O)c1` the outcome was “inactive”.
For `C/C(=N\NC(=O)COc1ccccc1[N+](=O)[O-])c1cccs1`, the outcome was “inactive”.
For `CCCC(=NCc1ccccc1)C1=C(O)C(C(=O)OC)C(C)(C)CC1=O` (stereo not drawn), the outcome was “inactive”.
For `CN1C2=CC=CC=CC2=[N+](C)C12C=CC(=[N+]([O-])[O-])C=C2[N+](=O)[O-]` (stereo not drawn), the outcome was “inactive”.
For `Cc1cc(Br)cc2cn[nH]c12`, the outcome was “inactive”.
In the case of `O=C(COc1ccc2ccccc2c1)Nc1nccs1`, the outcome is reported as “inactive”.
With `CCCN1C(=O)c2ccc(C(=O)Nc3nccs3)cc2C1=O` the outcome was “inactive”.
With `O=C(Nc1ccccc1)Nc1cccc(Cl)c1` the outcome was “inactive”.
With `O=C(CCl)Nc1nccs1` the outcome was “inactive”.
With `Cc1[nH]c(=O)[nH]c(=O)c1S(=O)(=O)N1CCCC(C(=O)NCc2ccc3c(c2)OCO3)C1` (stereo not drawn) the outcome was “inactive”.
For `COc1ccc(NC(=O)N(CCc2ccccc2)Cc2cc3c(C)cc(C)cc3[nH]c2=O)cc1`, the outcome was “inactive”.
In the case of `CCCOc1ccc(N2C(=O)C3C(C(C)C)NC4(C(=O)c5ccccc5C4=O)C3C2=O)cc1` (stereo not drawn), the outcome is reported as “inactive”.
With `COc1ccc(OC)c(S(=O)(=O)N2CCC(C(=O)NCc3ccccc3OC)CC2)c1` the outcome was “inactive”.
With `O=C(NCc1ccccc1)c1ccc(CNc2c(N3CCCC3)c(=O)c2=O)cc1` the outcome was “inactive”.
With `Cc1ccc(C(C(=O)NCCc2ccccc2)N(C(=O)c2csnn2)C2CC2)o1` (stereo not drawn) the outcome was “inactive”.
In the case of `CCC(C)(c1ccc(C(=O)OC)s1)c1ccc(C(=O)OC)s1`, the outcome is reported as “inactive”.
In the case of `CN1C(=O)/C(=C2/C=Cc3ccccc3N2CCCS(=O)(=O)O)SC1=S`, the outcome is reported as “inactive”.
For `COc1ccccc1-n1c(SCC(=O)O)nnc1-c1ccc(S(=O)(=O)N2CCCCC2)cc1`, the outcome was “inactive”.
In the case of `O=C(Nc1ccc(F)cc1)C1CCC(CNc2c(N3CCCCC3)c(=O)c2=O)CC1` (stereo not drawn), the outcome is reported as “inactive”.
With `Cc1c(C(=O)N2CCN(Cc3ccccc3)CC2)sc2ncnc(N3CCOCC3)c12` the outcome was “inactive”.
With `COc1ccccc1Oc1coc2c(CN3CCN(C)CC3)c(O)ccc2c1=O` the outcome was “inactive”.
In the case of `Oc1c(CN2CCOCC2)cc(COCc2ccccc2)c2cccnc12`, the outcome is reported as “inactive”.
For `Oc1ccc(CN2CCN(c3ccccc3)CC2)c2cccnc12`, the outcome was “inactive”.
For `CCCC(c1nnnn1Cc1ccc(OC)cc1)N1CCN(c2ccccc2OC)CC1` (stereo not drawn), the outcome was “inactive”.
For `N#C/C(=C\c1ccc(O)c(O)c1)C(=O)c1ccc(O)c(O)c1`, the outcome was “inactive”.
In the case of `COc1ccc(CNC(=O)CCC(=O)N2C[C@H]3C[C@H](C2)c2cccc(=O)n2C3)cc1`, the outcome is reported as “inactive”.
For `CCOC(=O)Cc1nn(C)c(=O)c2ccccc12`, the outcome was “inactive”.
For `O=C(/C=C/c1c(F)cccc1Cl)N1CCOCC1`, the outcome was “inactive”.
With `COc1cc(OC)nc(NC(=O)C(C)C)n1` the outcome was “inactive”.
For `NC(=O)c1c(NC(=O)CSc2nc(N)cc(=O)[nH]2)sc2c1CCCC2`, the outcome was “inactive”.
With `COCc1cc(=O)n2[nH]c(C)nc2n1` the outcome was “inactive”.
For `Nc1ccc(S(=O)(=O)Nc2ccc(Cl)nn2)cc1`, the outcome was “inactive”.
With `CC1=C(c2ccccc2)SC2=NCCN21` the outcome was “inactive”.
With `O=C(NCc1cccnc1)c1ccc(COc2ccc(Cl)cc2)cc1` the outcome was “inactive”.
For `CN(C)CCNC(=O)c1ccc(COc2ccc(Cl)cc2Cl)cc1`, the outcome was “inactive”.
In the case of `O=C(COc1ccc(Cl)cc1)N1CCCCC1`, the outcome is reported as “inactive”.
With `Clc1ccc(OCc2nn3c(C4CCCCC4)nnc3s2)c(Cl)c1` the outcome was “inactive”.
In the case of `CC(=O)Nc1nc(C)c(-c2csc(Nc3ccc(O)cc3)n2)s1`, the outcome is reported as “inactive”.
